Source: PubChem BioAssay (NCI)
The panel holds about 83,000 compounds, 20% with a hit somewhere; the sample as a whole holds those more often.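 Negative percent growth values reflect cell death: -40 means 40% of the cells present at the start died, and -100 means all died.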 Unmarked numbers belong to inactive results. Active and inactive are the calls of the source. Rule for the calls: active = growth percent below 10; inactive = the rest.

Legend:
Assay in all cases: NCI-60 one-dose screen, 48 h (100 = growth as untreated, 0 = no growth, -100 = all killed)
Conditions in all cases: 10 µM unless noted
NCI-H23 lung = tested on: NCI-H23 lung
NCI-H226 lung = tested on: NCI-H226 lung
NCI-H322M lung = tested on: NCI-H322M lung
HOP-62 NSCLC = tested on: HOP-62 NSCLC
NCI-H460 lung = tested on: NCI-H460 lung
HOP-92 NSCLC = tested on: HOP-92 NSCLC
NCI-H522 lung = tested on: NCI-H522 lung
A549/ATCC NSCLC = tested on: A549/ATCC NSCLC
786-0 renal = tested on: 786-0 renal
COLO 205 colon = tested on: COLO 205 colon
DU-145 prostate = tested on: DU-145 prostate
K-562 leukemia = tested on: K-562 leukemia
MALME-3M melanoma = tested on: MALME-3M melanoma
MDA-MB-231 breast = tested on: MDA-MB-231 breast
SF-268 CNS = tested on: SF-268 CNS
SF-295 CNS = tested on: SF-295 CNS
SF-539 CNS = tested on: SF-539 CNS
UACC-257 melanoma = tested on: UACC-257 melanoma
M14 melanoma = tested on: M14 melanoma
RXF 393 renal = tested on: RXF 393 renal

| SMILES | growth (NCI-H23 lung) | growth (NCI-H226 lung) | growth (NCI-H322M lung) | growth (HOP-62 NSCLC) | growth (NCI-H460 lung) | growth (HOP-92 NSCLC) | growth (NCI-H522 lung) | growth (A549/ATCC NSCLC) | growth (786-0 renal) | growth (COLO 205 colon) | growth (DU-145 prostate) | growth (K-562 leukemia) | growth (MALME-3M melanoma) | growth (MDA-MB-231 breast) | growth (SF-268 CNS) | growth (SF-295 CNS) | growth (SF-539 CNS) | growth (UACC-257 melanoma) | growth (M14 melanoma) | growth (RXF 393 renal) |
| --- | --- | --- | --- | --- | --- | --- | --- | --- | --- | --- | --- | --- | --- | --- | --- | --- | --- | --- | --- | --- |
| COc1ccc2cc(-c3ccc(-c4ccc(C(=N)N)cc4)s3)ccc2c1 | 107% | 102% | 97.7% | 93.3% | 100% | 87.2% | 102% | 104% | 99.5% | 72.5% | 61% | 40% | 104% | 100% | 94.6% | 101% | 98.9% | 104% | 97.6% |  |
| COc1cc(-c2nn(-c3cccc(NC(=O)c4cccc(C(F)(F)F)c4)c3)cc2-c2ccncc2)ccc1Cl | 24.7% | 36.2% | 58.1% | 22.9% | 4.83% (active) | -5.59% (active) | -42.3% (active) | 7.4% (active) | 29.8% | 7.11% (active) | 2.16% (active) | 6.11% (active) | 10.1% | 4.67% (active) | 30.5% |  | -48.8% (active) | 34.5% | 12.3% | -42.8% (active) |
| Cc1[nH]c2ccc(F)cc2c1CCNC(=O)C1CCN(C(=O)c2ccccc2)CC1 | 99.3% [25 µM] | 83.7% [25 µM] | 86.3% [25 µM] | 84.6% [25 µM] | 101% [25 µM] | 4.45% [25 µM] (active) | 89.3% [25 µM] | 96.6% [25 µM] | 88.9% [25 µM] | 90.9% [25 µM] | 82.9% [25 µM] | 90.4% [25 µM] | 75.6% [25 µM] | 79.4% [25 µM] | 79.5% [25 µM] | 96.1% [25 µM] | 86.4% [25 µM] | 98.3% [25 µM] | 98.3% [25 µM] |  |
| Cc1[nH]c2ccc(F)cc2c1CCNC(=O)C1CCN(C(=O)c2ccccc2)C1 (stereo not drawn) | 88.6% [25 µM] | 90.2% [25 µM] | 61.8% [25 µM] | 93.3% [25 µM] | 101% [25 µM] | -0.166% [25 µM] (active) | 95.1% [25 µM] | 97.8% [25 µM] | 89.9% [25 µM] | 101% [25 µM] | 87.6% [25 µM] | 91.9% [25 µM] | 73.3% [25 µM] | 82% [25 µM] | 85.1% [25 µM] | 96.4% [25 µM] | 83% [25 µM] | 99.6% [25 µM] | 98.8% [25 µM] |  |
| N=C(N)c1ccc(-c2ccc(-c3cncc4ccccc34)s2)cc1F | -67.9% (active) | -64% (active) | -67.6% (active) | -83.3% (active) | -72.4% (active) | -87.1% (active) | -90.5% (active) | -76.8% (active) | -91.2% (active) | -85.6% (active) | -91% (active) | -50.6% (active) | -81% (active) | -85.2% (active) | -74.4% (active) | -95.1% (active) | -97.7% (active) | 111% | 96.3% |  |
| COc1ccc(C2C=C(c3ccc(Cl)cc3)N=C3SC=C(C)N32)c(Br)c1 (stereo not drawn) | 50.1% | 59.5% | 55.2% | 30.5% | 13.4% | 95.6% | 23% | 36.9% | 47.2% | 18.6% | -31.5% (active) | 5.84% (active) | 43.6% | 58.2% | 43.4% |  | 37.3% | 39.4% | 28.3% | -7.69% (active) |
| Cn1c2ccc(Br)cc2c2c3c(c4c5ccccc5[nH]c4c21)C(=O)N(O)C3=O | -42.6% (active) | 24.1% | -68% (active) | -67.8% (active) | -14.8% (active) | -77.3% (active) | -67% (active) | -13.8% (active) | -93.8% (active) | -84.4% (active) | -71.1% (active) | -8.92% (active) | -85% (active) | -74.1% (active) | -45.7% (active) |  | -92.6% (active) | -33.7% (active) | -78.2% (active) | -99.5% (active) |
